Laboratory results: PubChem BioAssay AID1159580 (chemical genetic matrix, 2015)
Values joined by “and” are separate entries in the source; they are usually repeats but may differ in a detail not shown here. Equal values may be shown once. The campaign covered roughly 5,500 compounds. About 2,000 (36%) were called active. Roughly 18% stayed inconclusive and do not appear here. Rule as the data show it: active = normalized growth mostly below about 0.91 (no sharp cut-off); inconclusive = no clear call, values can overlap the other calls; inactive = mostly above about 0.92. The list shows a part of the results.

Experiment: chemical genetic growth profiling, strain panel (AID 1159580);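 also: tested at 20 µM; growth read once vehicle control cultures reached saturation at 30 °C; 1 = growth at the plate median or of vehicle wells; lower values mean less growth of the strain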
Details: growth OD

Measured: normalized growth

NC1(C(=O)O)CC1
inactive: S. cerevisiae deletion strains, locus YJR075W, strain HOC1, active compounds read low 0.985 | S. cerevisiae deletion strains, locus YKL009W, strain mrt4, active compounds read low 1.03 | S. cerevisiae deletion strains, locus YKL068W, active compounds read low 1.01 | S. cerevisiae deletion strains, locus YKL085W, strain MDH1 (second series), active compounds read low 1.04 | S. cerevisiae deletion strains, locus YKL085W, strain MDH1, active compounds read low 1.04 | S. cerevisiae deletion strains, locus YKL160W, strain elf1, active compounds read low 1.04 | S. cerevisiae deletion strains, locus YKL190W, strain CNB1, active compounds read low 1.01 | S. cerevisiae deletion strains, locus YKR001C, strain vps1, active compounds read low 1.03 | S. cerevisiae deletion strains, locus YKR026C, strain gcn3, active compounds read low 1.03 | S. cerevisiae deletion strains, locus YKR091W, strain srl3, active compounds read low 1.03 | S. cerevisiae deletion strains, locus YLL001W, strain dnm1, active compounds read low 1.01 | S. cerevisiae deletion strains, locus YLL026W, active compounds read low 1.03 | S. cerevisiae deletion strains, locus YLL041C, strain sdh2, active compounds read low 1.02 | S. cerevisiae deletion strains, locus YLR027C, strain aat2, active compounds read low 1.02 | S. cerevisiae deletion strains, locus YLR039C, strain RIC1, active compounds read low 1.04 | S. cerevisiae deletion strains, locus YLR058C, strain SHM2, active compounds read low 1.01 | S. cerevisiae deletion strains, locus YLR102C, strain apc9, active compounds read low 1.01 | S. cerevisiae deletion strains, locus YLR113W, strain HOG1, active compounds read low 1.04 | S. cerevisiae deletion strains, locus YLR221C, strain rsa3, active compounds read low 1 | S. cerevisiae deletion strains, locus YLR258W, strain gsy2, active compounds read low 1.04 | S. cerevisiae deletion strains, locus YLR262C, strain YPT6 (second series), active compounds read low 1.03 | S. cerevisiae deletion strains, locus YLR262C, strain YPT6, active compounds read low 1.03 | S. cerevisiae deletion strains, locus YLR268W, strain sec22, active compounds read low 1.02 | S. cerevisiae deletion strains, locus YLR320W, strain mms22, active compounds read low 1.01 | S. cerevisiae deletion strains, locus YLR330W, strain CHS5, active compounds read low 1.01 | S. cerevisiae deletion strains, locus YLR342W, strain FKS1 (second series), active compounds read low 1.04 | S. cerevisiae deletion strains, locus YLR342W, strain FKS1, active compounds read low 1.03 | S. cerevisiae deletion strains, locus YLR357W, strain rsc2, active compounds read low 1.02 | S. cerevisiae deletion strains, locus YLR370C, strain arc18, active compounds read low 1.05 | S. cerevisiae deletion strains, locus YLR371W, strain rom2, active compounds read low 1.01 | S. cerevisiae deletion strains, locus YLR384C, strain iki3, active compounds read low 1.01 | S. cerevisiae deletion strains, locus YLR418C, strain cdc73, active compounds read low 1 | S. cerevisiae deletion strains, locus YML016C, strain PPZ1, active compounds read low 1.01 | S. cerevisiae deletion strains, locus YML032C, strain rad52, active compounds read low 1.04 | S. cerevisiae deletion strains, locus YML120C, strain ndi1, active compounds read low 1.01 | S. cerevisiae deletion strains, locus YML124C, strain tub3, active compounds read low 1.02 | S. cerevisiae deletion strains, locus YMR058W, strain fet3, active compounds read low 1.03 | S. cerevisiae deletion strains, locus YMR078C, strain ctf18, active compounds read low 1.03 | S. cerevisiae deletion strains, locus YMR125W, strain sto1, active compounds read low 1.03 | S. cerevisiae deletion strains, locus YMR129W, active compounds read low 1.02 | S. cerevisiae deletion strains, locus YMR205C, strain PFK2, active compounds read low 1.03 | S. cerevisiae deletion strains, locus YMR223W, strain ubp8, active compounds read low 1.03 | S. cerevisiae deletion strains, locus YMR231W, strain pep5, active compounds read low 1.03 | S. cerevisiae deletion strains, locus YMR263W, strain SAP30, active compounds read low 1.02 and 1 | S. cerevisiae deletion strains, locus YMR307W, strain GAS1, active compounds read low 0.989 | S. cerevisiae deletion strains, locus YNL067W, strain RPL9B, active compounds read low 1.02 | S. cerevisiae deletion strains, locus YNL071W, strain lat1, active compounds read low 1.03 | S. cerevisiae deletion strains, locus YNL128W, strain TEP1, active compounds read low 1.01 | S. cerevisiae deletion strains, locus YNL153C, strain GIM3, active compounds read low 1.02 and 0.995 | S. cerevisiae deletion strains, locus YNL175C, strain NOP13, active compounds read low 0.965 | S. cerevisiae deletion strains, locus YNL183C, strain NPR1, active compounds read low 0.964 | S. cerevisiae deletion strains, locus YNL197C, strain WHI3, active compounds read low 0.965 | S. cerevisiae deletion strains, locus YNL209W, strain ssb2, active compounds read low 1.04 | S. cerevisiae deletion strains, locus YNL224C, strain SQS1, active compounds read low 1.01 | S. cerevisiae deletion strains, locus YNL233W, strain BNI4, active compounds read low 1 | S. cerevisiae deletion strains, locus YNL248C, strain rpa49, active compounds read low 1.06 | S. cerevisiae deletion strains, locus YNL250W, strain rad50, active compounds read low 1.03 | S. cerevisiae deletion strains, locus YNL271C, strain bni1, active compounds read low 1.03 | S. cerevisiae deletion strains, locus YNL298W, strain CLA4, active compounds read low 1.03 | S. cerevisiae deletion strains, locus YNL307C, strain MCK1, active compounds read low 1.04 | S. cerevisiae deletion strains, locus YNL322C, strain KRE1 (second series), active compounds read low 1.02 | S. cerevisiae deletion strains, locus YNL322C, strain KRE1, active compounds read low 1.01 | S. cerevisiae deletion strains, locus YNR049C, strain mso1, active compounds read low 1.01 | S. cerevisiae deletion strains, locus YNR052C, strain pop2, active compounds read low 1.01 | S. cerevisiae deletion strains, locus YOL006C, strain TOP1, active compounds read low 1.05 | S. cerevisiae deletion strains, locus YOL012C, strain htz1 0.791 | S. cerevisiae deletion strains, locus YOL147C, strain pex11, active compounds read low 1 | S. cerevisiae deletion strains, locus YOR001W, strain rrp6, active compounds read low 1.01 | S. cerevisiae deletion strains, locus YOR061W, strain CKA2, active compounds read low 1.01 | S. cerevisiae deletion strains, locus YOR069W, strain VPS5, active compounds read low 1 | S. cerevisiae deletion strains, locus YOR070C, strain gyp1, active compounds read low 1.02 | S. cerevisiae deletion strains, locus YOR080W, strain dia2, active compounds read low 1.02 | S. cerevisiae deletion strains, locus YOR083W, strain WHI5 (second series), active compounds read low 0.956 | S. cerevisiae deletion strains, locus YOR083W, strain WHI5, active compounds read low 1.04 | S. cerevisiae deletion strains, locus YOR106W, strain vam3, active compounds read low 1.04 | S. cerevisiae deletion strains, locus YOR136W, strain idh2, active compounds read low 1.02 | S. cerevisiae deletion strains, locus YOR144C, strain elg1, active compounds read low 1.02 | S. cerevisiae deletion strains, locus YOR184W, strain ser1, active compounds read low 1.05 | S. cerevisiae deletion strains, locus YOR231W, strain MKK1, active compounds read low 1.03 | S. cerevisiae deletion strains, locus YOR265W, strain rbl2, active compounds read low 1.03 | S. cerevisiae deletion strains, locus YOR270C, strain vph1, active compounds read low 1.1 | S. cerevisiae deletion strains, locus YOR290C, strain snf2, active compounds read low 1.06 | S. cerevisiae deletion strains, locus YOR316C, strain cot1, active compounds read low 1.01 | S. cerevisiae deletion strains, locus YPL051W, strain arl3, active compounds read low 1.04 | S. cerevisiae deletion strains, locus YPL055C, strain LGE1, active compounds read low 1 | S. cerevisiae deletion strains, locus YPL078C, strain atp4, active compounds read low 1.05 | S. cerevisiae deletion strains, locus YPL106C, strain sse1, active compounds read low 1.03 | S. cerevisiae deletion strains, locus YPL240C, strain hsp82, active compounds read low 1.02 | S. cerevisiae deletion strains, locus YPL241C, strain CIN2, active compounds read low 0.999 and 0.995 | S. cerevisiae deletion strains, locus YPL256C, strain CLN2, active compounds read low 1 | S. cerevisiae deletion strains, locus YPR119W, strain clb2, active compounds read low 1 | S. cerevisiae deletion strains, locus YPR141C, strain kar3, active compounds read low 1.02 | S. cerevisiae deletion strains, locus YPR163C, strain tif3, active compounds read low 1.03 | S. cerevisiae deletion strains, locus YPR167C, strain met16, active compounds read low 1.02 | S. cerevisiae deletion strains, strain wtn01, active compounds read low 1.02 | S. cerevisiae strains, strain wild type, active compounds read low 1.01
